Experiment [1] can be described thus: Nuclear factor erythroid 2-related factor 2/antioxidant responsive element (Nrf2/ARE) small molecule agonists: luciferase reporter gene qHTS assay in human keratinocytes (AID 1919969). Note: nearly all actives have a fitted effect of over 35% in size. Note: potency is the fitted concentration of half-maximal effect. Background: In a reporter assay the amount or activity of a reporter protein is the signal.
The target in experiment [2] is Gonadotropin-releasing hormone receptor (Homo sapiens) (UniProt P30968). Kind of experiment: Human gonadotropin-releasing hormone receptor (GnRHR) small molecule agonists, calcium flux assay in GnRHR-HEK293 cells (AID 1920063). Note: nearly all actives have a fitted effect of over 35% in size. The method, boiled down:
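Calcium-dye fluorescence, Ex/Em=480/540, recorded every 1 sec over 3 min after compound addition to GnRHR-HEK293 cells. Cells had been seeded 18 hours earlier and dye-loaded for 1 hour at 37 C. Fifteen concentrations, triplicates.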

Experiment [3] has as its target KiSS-1 receptor (Homo sapiens) (UniProt Q969F8). Kind of experiment: Human kisspeptin (KISS1R) small molecule agonists, calcium flux assay in KISS1R-HEK293 cells (AID 1920064; active = well fitted activation curve with a large enough effect in the repeat runs). The essentials: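 Calcium flux read-out: kinetic fluorescence at Ex/Em=480/540, 1 s intervals over 3 min, after pin-tool compound addition to dye-loaded KISS1R-HEK293 cells. Fifteen concentrations, triplicates.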
(A change in cytosolic calcium serves as a functional read-out for many receptors and channels.)

Experiment [4] is described as follows: G protein-coupled receptor (GPCR) small molecule agonists, calcium flux assay: HEK293 wild type cell line counter screen (AID 1920065). The method, boiled down:
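Agonist mode; 18 h seeding at 37 C, 1 h dye load at 37 C; compounds pinned from DMSO, ATP as positive control; kinetic fluorescence 480/540 nm, 3 min, 1 s reads; 15 concentrations, triplicate.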

Experiment [5] can be described thus: p53 small molecule agonists, cell-based qHTS assay with human liver microsomes: qHTS cell viability counter screen (AID 1963579). Note: nearly all actives have a fitted effect of over 45% in size. Note: potency is the fitted concentration of half-maximal effect. The essentials: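 Tox21 library compounds, delivered from DMSO stocks, were tested on p53RE-bla cells together with 0.5 mg/mL human liver microsomes and 0.5 mg/mL NADPH (final) over 16 h at 37 C; CellTiter-Glo luminescence served as the cytotoxicity measure.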

Experiment [6] in a line: p53 small molecule agonists, cell-based qHTS assay with rat liver microsomes: qHTS cell viability counter screen (AID 1963580). Note: nearly all actives have a fitted effect of over 45% in size. The essentials:
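Cytotoxicity counter screen: intracellular ATP measured by CellTiter-Glo luminescence in the same wells as the beta-lactamase reporter read, on HCT-116 p53RE-bla cells exposed 16 h at 37 C to compounds with rat liver microsomes and NADPH, each 0.5 mg/mL final.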

Experiment [7] deals with 5-hydroxytryptamine receptor 2A (Homo sapiens) (UniProt P28223). Kind of experiment: 5-hydroxytryptamine receptor 2A (HTR2A) small molecule antagonists, cell-based qHTS assay (AID 1963586). Note: nearly all actives have a fitted effect of over 45% in size. The essentials: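 CHO cells stably expressing human HTR2A were plated for 18 h at 37 C, then loaded with calcium dye for 1 h. Compounds were preincubated 5 min at room temperature before DOI (4 nM solution) was added. Kinetic fluorescence was read for 3 min.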
Sequence of 5-hydroxytryptamine receptor 2A (Homo sapiens) (P28223 whole entry, looked up): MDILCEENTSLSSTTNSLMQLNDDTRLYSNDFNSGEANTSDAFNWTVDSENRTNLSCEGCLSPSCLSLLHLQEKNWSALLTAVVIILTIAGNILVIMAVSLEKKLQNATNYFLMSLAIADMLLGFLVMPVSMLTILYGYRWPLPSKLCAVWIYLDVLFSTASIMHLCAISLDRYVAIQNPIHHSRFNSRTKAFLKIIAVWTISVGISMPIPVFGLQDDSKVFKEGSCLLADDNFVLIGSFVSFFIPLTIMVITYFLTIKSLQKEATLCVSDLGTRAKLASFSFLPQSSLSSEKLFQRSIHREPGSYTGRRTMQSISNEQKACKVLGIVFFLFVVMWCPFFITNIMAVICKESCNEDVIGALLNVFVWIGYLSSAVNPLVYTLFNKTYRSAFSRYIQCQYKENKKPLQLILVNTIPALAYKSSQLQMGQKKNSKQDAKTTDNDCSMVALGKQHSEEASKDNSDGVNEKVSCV

The target is the same in experiment [8]. Kind of experiment: 5-hydroxytryptamine receptor 2A (HTR2A) small molecule agonists, cell-based qHTS assay (AID 1963587). Note: nearly all actives have a fitted effect of over 30% in size. The method, boiled down: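 CHO cells stably expressing human HTR2A, plated 18 h, loaded with calcium dye 1 h at 37 C. Agonist mode: compounds added and intracellular calcium fluorescence recorded kinetically for 2 min at 1 sec intervals.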
(In general: qHTS replaces the single test concentration by a dilution series.)

Experiment [9] addresses Muscarinic acetylcholine receptor M1 (Homo sapiens) (UniProt P11229). Nature of the experiment: Cholinergic receptor muscarinic 1 (CHRM1) small molecule antagonists, cell-based qHTS assay (AID 1963588). Note: nearly all actives have a fitted effect of over 40% in size. The essentials: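 Compounds were tested at 15 concentrations in three independent runs. Dye-loaded CHRM1-CHO cells were exposed 5 min at room temperature before stimulation by acetylcholine added at 50nM. Intracellular calcium was read kinetically on FDSS for 3 min.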

Experiment [10] shares this target. Kind of experiment: Cholinergic receptor muscarinic 1 (CHRM1) small molecule agonists, cell-based qHTS assay (AID 1963589). Note: nearly all actives have a fitted effect of over 35% in size. The method, boiled down: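 Calcium flux read-out: kinetic fluorescence at 1 sec intervals after pin-tool compound addition to dye-loaded CHRM1-CHO cells (human M1). Agonist mode; 15 concentrations tested in triplicate independent runs.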
Experiment [11] can be described thus: cAMP Responsive Elements (CRE) small molecule agonists, cell-based qHTS assay (AID 1963590). The essentials: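 Beta-lactamase reporter readout: LiveBLAzer B/G FRET substrate, 2 h at room temperature, added after 3 h compound treatment of CRE-bla HEK 293T cells at 37 C/5% CO2.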
Experiment [12] concerns the target Beta-2 adrenergic receptor (Homo sapiens) (UniProt P07550). Nature of the experiment: Adrenergic beta2 receptor (ADRB2) small molecule antagonists, cell-based qHTS assay (AID 1963592). Note: series mostly up to about 92 µM; nearly all actives have a fitted effect of over 50% in size. The method, boiled down: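 Assay format: CHO-ADRB2 cells, 18-20hr seeding at 37C/5% CO2, then compound plus 1nM isoproterenol agonist mix for 0.5hr RT. Homogeneous time-resolved fluorescence cAMP detection after 1hr, expressed as 665/615 nm ratio.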

Experiment [13] shares this target. Kind of experiment: Adrenergic beta2 receptor (ADRB2) small molecule agonists, cell-based qHTS assay (AID 1963593).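 Note: CHO cells stably overexpressing human ADRB2.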 The method, boiled down: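 CHO cells stably over-expressing ADRB2 were plated overnight at 37C, then dosed with compounds plus a stimulation mix containing 100uM IBMX and 25uM Ro-20-1724 for 0.5hr at room temperature. cAMP was measured by HTRF competition, 1hr.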

For experiment [14], the target named is D(2) dopamine receptor (Homo sapiens) (UniProt P14416). Kind of experiment: Dopamine D2 receptor (DRD2) small molecule agonists, cell-based qHTS assay (AID 1963594). Note: nearly all actives have a fitted effect of over 35% in size. The essentials: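 HEK293 cells stably expressing human DRD2, pre-treated with PDE inhibitor Ro20-1724 (0.1 mM final) and compound 10 min at room temperature, then stimulated with NKH477 (200nM […]) for 30 min. cAMP read by HTRF (665/620 nm).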
Sequence of D(2) dopamine receptor (Homo sapiens) (P14416 whole entry, looked up): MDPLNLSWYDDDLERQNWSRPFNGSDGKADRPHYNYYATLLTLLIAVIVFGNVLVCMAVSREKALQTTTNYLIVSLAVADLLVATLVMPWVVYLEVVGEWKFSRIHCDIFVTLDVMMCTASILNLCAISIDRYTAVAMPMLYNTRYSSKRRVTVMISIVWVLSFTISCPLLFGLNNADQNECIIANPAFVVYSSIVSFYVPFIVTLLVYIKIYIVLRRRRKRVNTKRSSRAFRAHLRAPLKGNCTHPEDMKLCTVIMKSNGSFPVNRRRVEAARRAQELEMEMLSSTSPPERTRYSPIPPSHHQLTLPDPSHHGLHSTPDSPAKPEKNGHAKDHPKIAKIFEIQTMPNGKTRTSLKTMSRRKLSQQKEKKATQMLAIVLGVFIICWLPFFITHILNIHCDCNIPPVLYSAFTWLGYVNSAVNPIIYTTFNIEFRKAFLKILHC

Experiment [15] can be described thus: p53 small molecule agonists, cell-based qHTS assay: qHTS cell viability counter screen (AID 1963581). Note: nearly all actives have a fitted effect of over 45% in size. Note: potency is the fitted concentration of half-maximal effect. The essentials: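 Cytotoxicity read-out: ATP-based luminescence (CellTiter-Glo, 30 min RT) measured in the same wells as the p53 reporter assay, HCT-116 p53RE-bla cells, 16 h compound exposure at 37 C.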
Experiment [16] can be described thus: cAMP Responsive Elements (CRE) small molecule antagonists, cell-based qHTS assay (AID 1963591; active = well fitted inhibition curve with a large enough effect in the signal ratio in the repeat runs, not every such curve was filed as active; the % refers to the signal ratio; note: potency is the fitted concentration of half-maximal effect). The method, boiled down: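 HEK293T CRE-bla; 18 h preincubation; compound pin-transfer; NKH477 0.25 uM final, 3 h, 37 C; LiveBLAzer FRET substrate 2 h RT.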
Experiment [17] deals with D(2) dopamine receptor (Homo sapiens) (UniProt P14416). Nature of the experiment: Dopamine D2 receptor (DRD2) small molecule antagonists, cell-based qHTS assay (AID 1963595; active = well fitted inhibition curve with a large enough effect in the signal ratio in the repeat runs, with a control signal flat; the % refers to the signal ratio). The method, boiled down: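 Readout: HTRF cAMP, cAMP-d2 competing with cellular cAMP for anti-cAMP cryptate, read after 1 h. Cells: DRD2-HEK293. Conditions: 0.1 mM Ro20-1724, 12 nM quinpirole, 200 nM NKH477, 30 min RT.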

Experiment [18] can be described thus: p53 small molecule agonists, cell-based qHTS assay with human liver microsomes (AID 1963577).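 Note: p53 response element beta-lactamase reporter cells with liver microsomes plus NADPH.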 The essentials: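 Metabolically competent format: test substances, human liver microsomes and NADPH (both 0.5 mg/mL final) incubated with p53RE-bla cells 16 h at 37 C. Beta-lactamase reporter signal then quantified by fluorescence.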
Experiment [19] is described as follows: p53 small molecule agonists, cell-based qHTS assay with rat liver microsomes (AID 1963578). The essentials:
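Each plate received p53RE-bla cells, then compound, then rat liver microsomes and NADPH (both 0.5 mg/mL final). Plates were held 16 h at 37 C, and beta-lactamase activity was detected with LiveBLAzer over 2 h.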

Experiment [20] is described as follows: p53 small molecule agonists, cell-based qHTS assay (AID 1963582; active = well fitted activation curve with a large enough effect in the signal ratio in the repeat runs, not every such curve was filed as active; the % refers to the signal ratio). The method, boiled down: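 Fluorescence intensity read-out of a beta-lactamase reporter under a p53 response element. Cells were exposed to DMSO-dissolved compounds for 16 h at 37 C, then developed with FRET substrate for 2 h at RT.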

SMILES strings stand for the structures. Records with an inconclusive call do not appear. The source made the active and inactive calls. Unless noted, calls come from the whole dose curve.

Sequence of Beta-2 adrenergic receptor (Homo sapiens) (P07550 whole entry, looked up): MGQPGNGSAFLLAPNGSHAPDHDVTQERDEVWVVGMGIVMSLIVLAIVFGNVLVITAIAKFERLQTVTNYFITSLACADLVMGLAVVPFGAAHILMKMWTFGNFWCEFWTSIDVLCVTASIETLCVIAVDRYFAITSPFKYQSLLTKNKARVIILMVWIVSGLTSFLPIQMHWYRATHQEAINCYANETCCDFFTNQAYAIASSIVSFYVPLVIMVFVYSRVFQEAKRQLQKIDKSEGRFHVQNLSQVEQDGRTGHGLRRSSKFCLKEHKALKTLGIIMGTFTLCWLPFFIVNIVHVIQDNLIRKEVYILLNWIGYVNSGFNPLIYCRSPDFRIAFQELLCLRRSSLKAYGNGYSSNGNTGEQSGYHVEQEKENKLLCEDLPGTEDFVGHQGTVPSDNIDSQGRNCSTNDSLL
Sequence of Muscarinic acetylcholine receptor M1 (Homo sapiens) (P11229 whole entry, looked up): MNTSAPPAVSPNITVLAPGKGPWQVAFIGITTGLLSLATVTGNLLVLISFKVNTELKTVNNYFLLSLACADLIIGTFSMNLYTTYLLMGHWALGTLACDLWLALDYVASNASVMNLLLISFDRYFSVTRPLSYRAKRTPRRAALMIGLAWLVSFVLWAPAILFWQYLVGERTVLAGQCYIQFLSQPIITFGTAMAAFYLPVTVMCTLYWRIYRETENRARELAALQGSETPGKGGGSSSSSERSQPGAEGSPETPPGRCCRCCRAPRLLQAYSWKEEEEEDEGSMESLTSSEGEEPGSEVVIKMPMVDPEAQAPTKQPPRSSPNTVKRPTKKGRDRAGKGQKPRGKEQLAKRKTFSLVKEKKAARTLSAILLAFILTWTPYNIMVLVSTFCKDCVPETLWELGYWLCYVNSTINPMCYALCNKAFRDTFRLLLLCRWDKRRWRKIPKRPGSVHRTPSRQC
Sequence of KiSS-1 receptor (Homo sapiens) (Q969F8 whole entry, looked up): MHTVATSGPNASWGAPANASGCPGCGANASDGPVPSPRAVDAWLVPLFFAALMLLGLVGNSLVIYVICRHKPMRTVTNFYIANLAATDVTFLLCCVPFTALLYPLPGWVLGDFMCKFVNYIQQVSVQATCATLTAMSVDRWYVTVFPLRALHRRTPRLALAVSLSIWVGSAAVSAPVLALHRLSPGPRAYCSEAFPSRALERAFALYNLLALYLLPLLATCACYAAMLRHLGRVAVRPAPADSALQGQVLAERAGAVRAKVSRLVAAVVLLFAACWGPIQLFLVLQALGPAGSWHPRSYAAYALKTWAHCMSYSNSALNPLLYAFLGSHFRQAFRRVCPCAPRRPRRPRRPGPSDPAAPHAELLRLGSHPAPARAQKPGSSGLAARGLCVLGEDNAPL
Sequence of Gonadotropin-releasing hormone receptor (Homo sapiens) (P30968 whole entry, looked up): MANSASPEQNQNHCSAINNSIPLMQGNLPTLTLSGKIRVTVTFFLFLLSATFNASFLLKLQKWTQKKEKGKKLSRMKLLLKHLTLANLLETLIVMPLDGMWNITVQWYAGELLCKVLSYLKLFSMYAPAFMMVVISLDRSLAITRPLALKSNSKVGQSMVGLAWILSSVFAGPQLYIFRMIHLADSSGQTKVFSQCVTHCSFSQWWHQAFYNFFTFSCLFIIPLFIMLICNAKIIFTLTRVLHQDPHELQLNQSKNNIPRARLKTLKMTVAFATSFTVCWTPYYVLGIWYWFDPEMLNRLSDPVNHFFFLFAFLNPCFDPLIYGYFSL

For `O=[N+]([O-])c1cccc(Cl)c1Cl`, the Potency result in [1], in [2], in experiment [3], in experiment [4], in experiment [5] and in experiment [6] was “inactive” in each case. Moreover, the Potency result in [7], in experiment [8], in [9], in [10], in experiment [11] and in experiment [12] was “inactive” in each case. Moreover, the Potency entry in experiment [13] and in experiment [14] was “inactive” each time.

As for `NC(N)=NN=C(/C=C/c1ccc([N+](=O)[O-])o1)/C=C/c1ccc([N+](=O)[O-])o1`, the Potency in experiment [1] was 6.68 µM (active); in experiment [15] it was 17.8 µM (active); in [16] it was 29.8 µM (active). Also, the Potency entry in experiment [2], in experiment [3], in [4], in experiment [6], in [8] and in experiment [9] was “inactive” throughout. Moreover, the Potency entry in experiment [10], in experiment [12], in experiment [14] and in experiment [17] was “inactive” throughout.

Turning to `CCCCCCCCOC(=O)c1ccc(O)cc1`, the Potency entry in experiment [1], in experiment [2], in experiment [3], in experiment [4], in experiment [7] and in experiment [9] was “inactive” each time. For the same molecule, the Potency result in experiment [10], in experiment [11], in experiment [12], in experiment [14] and in experiment [17] was “inactive” in each case. The Potency in experiment [5] was 45.8 µM (active).

For `NC(=S)NC(N)=S`, the Potency in experiment [1] is 13.7 µM (active). The Potency entry in [2], in experiment [3], in experiment [18], in experiment [19], in experiment [5] and in experiment [6] was “inactive” in each case. Also, the Potency entry in experiment [15], in experiment [20], in [7], in experiment [8], in experiment [9] and in experiment [10] was “inactive” each time. Besides, the Potency entry in [11], in experiment [16], in experiment [12], in [13], in [14] and in experiment [17] was “inactive” throughout.

On to `CCCCNc1ccc(C(=O)OCCOCCOCCOCCOCCOCCOCCOCCOCCOC)cc1`, for which the Potency result in experiment [1], in [2], in experiment [3], in experiment [4], in experiment [5] and in experiment [6] was “inactive” each time. Further, the Potency entry in [7], in experiment [8], in experiment [9], in experiment [10], in experiment [11] and in experiment [16] was “inactive” throughout. Also, the Potency result in experiment [12], in [13], in experiment [14] and in [17] was “inactive” each time.

`Cc1nccn1-c1ccc(Sc2cccc(C3(C(N)=O)CCOCC3)c2)cc1`: the Potency entry in [1], in experiment [2], in [3], in experiment [4], in [6] and in [15] was “inactive” each time. Further, the Potency entry in [7], in experiment [8], in [10], in experiment [12] and in experiment [13] was “inactive” throughout.
